Holding throughout (experiment): NCI-60 one-dose screen, 48 h (100 = growth as untreated, 0 = no growth, -100 = all killed)
The test system of test [1] is NCI-H226 lung. Particulars: 10 µM.
The test system of test [2] is NCI-H322M lung. Particulars: 10 µM.
In test [3] the test system is HOP-62 NSCLC. Particulars: 10 µM.
Test [4] has as its system NCI-H460 lung. As to conditions: 10 µM.
Test [5] concerns HOP-92 NSCLC. As to conditions: 10 µM.
The subject of test [6] is NCI-H522 lung. Particulars: 10 µM unless noted.
Test [7] has as its system A549/ATCC NSCLC. Particulars: 10 µM.
Test [8] has as its system 786-0 renal. As to conditions: 10 µM.
Test [9] has as its system COLO 205 colon. Particulars: 10 µM.
Test [10] relates to DU-145 prostate. As to conditions: 10 µM unless noted.
Test [11] relates to K-562 leukemia. As to conditions: 10 µM.
The test system of test [12] is MALME-3M melanoma. As to conditions: 10 µM.
Test [13] deals with MDA-MB-231 breast. Particulars: 10 µM.
Test [14] relates to RXF 393 renal. Particulars: 10 µM unless noted.
For test [15], the system named is SF-268 CNS. As to conditions: 10 µM.
For test [16], the system named is SF-295 CNS. As to conditions: 10 µM.
The subject of test [17] is SF-539 CNS. As to conditions: 10 µM.
The subject of test [18] is UACC-257 melanoma. Particulars: 10 µM.
The test system of test [19] is M14 melanoma. Particulars: 10 µM.

“And” between values parts separate entries of the source, which are not always exact repeats. Equal values may be shown once. About 83,000 compounds went through this panel and 20% of them were active in at least one assay; those are over-represented in the sample as a whole.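 Method: cells in 96-well plates; compound added at one concentration; 48 h incubation; percent growth measured; values under 10 scored active.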 The source made the active and inactive calls.

Turning to `CN(C)C(=S)SC(=S)N(C)C`, the growth in [1] was 104% (inactive); in test [2], 101% (inactive) and 86% (inactive); in test [3], 112% (inactive) and 103% (inactive); in [4], 98.7% (inactive) and 91.3% (inactive); in [5], 97.9% (inactive) and 108% (inactive); in test [6], 77.4% (inactive) and 61.1% (inactive). Moreover, the growth is 95.9% (inactive) and 86.6% (inactive) in [7]; 96.7% (inactive) and 105% (inactive) in test [8]; 81.5% (inactive) and 49.1% (inactive) in test [9]; 108% (inactive) and 104% (inactive) in test [10]; 58% (inactive) and 75.7% (inactive) in [11]; 84.7% (inactive) and 85% (inactive) in [12]. For the same compound, the growth was 105% (inactive) and 122% (inactive) in [13]; 108% (inactive) and 109% (inactive) in test [14]; 107% (inactive) and 95.8% (inactive) in [15]; 100% (inactive) and 101% (inactive) in [16]; 93.5% (inactive) and 101% (inactive) in test [17]; 96.5% (inactive) and 77.5% (inactive) in test [18]. The growth in test [19] was 90.5% (inactive) and 93% (inactive).
In the case of `CC[N+](CC)=c1ccc2nc3c(cc(N)c4ccccc43)oc-2c1`, the growth was -48% (active) in test [1]; -46.5% (active) in test [2]; -69% (active) in test [3]; -60.3% (active) in test [5]; -48.4% (active) in test [6]; -19.4% (active) in test [7]. The growth was -79% (active) in test [8]; -44.4% (active) in [9]; -60% (active) in [10]; 1.13% (active) in [11]; -60.9% (active) in test [12]; -71.5% (active) in test [13]. The growth was -23.7% (active) in test [14]; -54% (active) in [15]; -83% (active) in [16]; -79.7% (active) in [17]; -70.2% (active) in test [18]; -56.9% (active) in test [19].
As to `O=C1C=C(O)c2ccccc2C1=O.[Ag]`, the growth in test [2] was 99% (inactive); in test [3], 98.3% (inactive); in test [6], -34.4% (active); in test [8] it was 104% (inactive); in test [9] it was 78.8% (inactive); in test [10] it was 121% (inactive). The growth in test [11] is 83.5% (inactive); in test [12], 85.3% (inactive); in [13] it was 89.2% (inactive); in test [15], 113% (inactive); in test [16], 97% (inactive); in test [17] it was 114% (inactive). Moreover, the growth is 76.2% (inactive) in test [18] and 91.3% (inactive) in [19].
On to `COc1c(O)cc2oc3cc(O)c(CC=C(C)C)c(O)c3c(=O)c2c1CC=C(C)C`, for which the growth in test [1] was 72.9% (inactive); in [2], 83.6% (inactive); in test [3], 75.7% (inactive); in test [5], 77% (inactive); in test [6], 60.4% (inactive); in test [7], 54.3% (inactive). Besides, the growth in test [8] was 78.4% (inactive); in [9], 95.2% (inactive); in [10] it was 62% (inactive); in test [11] it was 26.7% (inactive); in test [12], 87.4% (inactive); in test [13], 40.2% (inactive). The growth in test [14] is 83% (inactive); in [15], 57.9% (inactive); in test [16], 56.2% (inactive); in [17], 89% (inactive); in [19] it was 54.4% (inactive).
On to `C[n+]1c2cc(N)ccc2cc2ccc(N)cc21`, for which the growth is -14.9% (active) [middle of 4 runs] in test [1]; 43.9% (inactive) and 8.02% (active) and -29.2% (active) in test [5]; -62% (active) and -11.9% (active) and -51.7% (active) in [12]; 14.5% (inactive) [middle of 4 runs] in test [13]; -34.2% (active) and 5.66% (active) and -8.06% (active) in [14]; 10.8% (inactive) and 19.8% (inactive) and -3.57% (active) in [17].

These data come from PubChem BioAssay (NCI).
